Sampled rows, rich in hits. Any-hit rate of the full collection: about 5.4%.
GAA850 FXN act = increases GAA850 frataxin promoter reporter activity | HEK293 lucGAA850 FXN promoter luciferase reporter, 24 h; percent of 10 µM SAHA response | activation, % at 6 µM | 360,000 compounds, 0.56% hits;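 active means activation above the average of all compounds screened plus 3 SD, cutoff fixed separately per campaign, cut at about 7.5% in these data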;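 further: 0% = DMSO wells and 100% = 10 µM SAHA wells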
AHR act = human AHR activation. AHR-responsive luciferase reporter cells, luminescence. 320,000 compounds, 2.5% hits. AID 2796. P35869. activation, % at 5 µM; in the data active means activation above about 47%;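 further: 0% = vehicle wells and 100% = reference agonist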
HSF1 inh = HSF1 inhibition; NIH3T3-HGL HSE-luciferase, MG132-induced, luminescence 8 h; stronger effect = lower value; activity change, negative = inhibition, % at 7.5 µM (by protocol); 300,000 compounds, 0.77% hits; AID 2098;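 active means more than half of replicate wells show activity change below -50%, luminescence cut by over half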;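 further: luciferase reports HSF-1 transcriptional activity via heat shock element; 0% = median of DMSO wells and -100% = zero luminescence signal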
HSF1 activator = increases HSF-1 driven luciferase reporter signal; NIH3T3-HGL HSF-1 luciferase reporter, MG132, 8 h; 100% = twice DMSO control signal; activation, % at 9 µM; 300,000 compounds, 1.7% hits; AID 504408;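 active means mean replicate activation of at least 50% with a set share of replicates each reaching 50%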;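 further: 0% = median of the neutral control wells and 100% = twice that signal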
NR0B1 inh = NR0B1 (DAX1) inhibition | 340,000 compounds, 0.99% hits | inhibition, % at 6.75 µM | HEK293 Gal4-DAX1 luciferase reporter, luminescence | P51843 | AID 504766;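 active means inhibition above the mean over all tested compounds plus 3 SD, cut at about 4.2% in these data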;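 further: 0% = DAX1-transfected cells with DMSO and 100% = empty-vector control cells with DMSO; inhibition shows as a rise in luminescence from relieved DAX1 repression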
Target sequence (P51843 207-470 limits assumed): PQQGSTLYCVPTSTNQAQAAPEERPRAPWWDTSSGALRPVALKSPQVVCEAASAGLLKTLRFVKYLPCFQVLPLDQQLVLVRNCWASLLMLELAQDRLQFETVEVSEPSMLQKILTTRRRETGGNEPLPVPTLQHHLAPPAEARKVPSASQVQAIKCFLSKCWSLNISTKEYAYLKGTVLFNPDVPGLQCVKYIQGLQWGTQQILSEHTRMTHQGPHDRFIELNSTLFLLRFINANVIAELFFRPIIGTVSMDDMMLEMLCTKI
An asterisk follows results filed as active.

What do the screens show for `CN(Cc1ccc(Cl)cc1Cl)C(=O)CNC(=O)c1ccco1`?
GAA850 FXN act: -0.6; AHR act: -4.1; HSF1 inh: 0.0; HSF1 activator: -6.2; NR0B1 inh: -0.2

How did S=C(c1ccc(Br)cc1)N1CCCC1 do in these assays?
GAA850 FXN act: 0.3; AHR act: 0.1; HSF1 inh: -3.3; HSF1 activator: -9.3; NR0B1 inh: 1.2

What do the screens show for `COc1ccc(/C=C/C(=O)Nc2ccccc2C(=O)O)cc1OC`?
GAA850 FXN act: -8.5; AHR act: -8.2; HSF1 inh: -55.8*; HSF1 activator: -59.0; NR0B1 inh: -2.1

Results for C/C(=N\O)c1ccc(N2C(=O)C3CC=C(Cl)CC3C2=O)cc1 (centres undefined) ?
GAA850 FXN act: 5.2; AHR act: -3.1; HSF1 inh: 5.1; HSF1 activator: -7.1; NR0B1 inh: 5.0*

Results for COc1ccc(-c2nnc(-c3ccc(F)cc3)o2)cc1 ?
GAA850 FXN act: 3.1; AHR act: 3.2; HSF1 inh: 25.9; HSF1 activator: 46.0; NR0B1 inh: 3.0

How did COc1ccc(-c2nnc(SCC#N)o2)cc1 do in these assays?
GAA850 FXN act: 1.9; AHR act: -10.3; HSF1 inh: 1.2; HSF1 activator: 18.0; NR0B1 inh: 2.4

What do the screens show for `CCCCNC(=O)c1[nH]c(C)c(C(C)=O)c1C`?
GAA850 FXN act: -0.6; AHR act: 67.0*; HSF1 inh: -1.1; HSF1 activator: -2.5; NR0B1 inh: -0.5

Results for CCOc1ccccc1NC(=O)N1CCc2ccccc2C1 ?
GAA850 FXN act: 1.8; AHR act: 68.4*; HSF1 inh: -1.5; HSF1 activator: 17.4; NR0B1 inh: 1.0

Results for Cn1c(SCC(=O)Nc2ccc(Br)cn2)nnc1C1CC1 ?
GAA850 FXN act: -2.0; AHR act: 4.4; HSF1 inh: 0.6; HSF1 activator: -16.0; NR0B1 inh: 1.1

What do the screens show for `Cc1nc2ccc(Br)cc2c(=O)n1Cc1cccs1`?
GAA850 FXN act: 2.0; AHR act: -2.2; HSF1 inh: 13.0; HSF1 activator: 53.6*; NR0B1 inh: 0.2

What do the screens show for `Cc1sc2ncnc(NCCc3ccc(S(N)(=O)=O)cc3)c2c1C`?
GAA850 FXN act: -0.7; AHR act: -7.4; HSF1 inh: -51.4*; HSF1 activator: -60.8; NR0B1 inh: -4.8

How did Cc1cccc2sc(NNC(=O)c3ccc4c(c3)OCCO4)nc12 do in these assays?
GAA850 FXN act: 1.6; AHR act: 58.8*; HSF1 inh: 0.9; HSF1 activator: 9.9; NR0B1 inh: 1.8

Results for COc1ccc(C2NC(=O)c3ccccc3N2)cc1OC (centres undefined) ?
GAA850 FXN act: 4.5; AHR act: 47.5*; HSF1 inh: 13.7; HSF1 activator: 32.4; NR0B1 inh: 0.1

How did COc1cc(NS(=O)(=O)c2cc3[nH]c(=O)c(=O)[nH]c3cc2C)cc(OC)c1OC do in these assays?
GAA850 FXN act: 0.3; AHR act: 6.0; HSF1 inh: -4.9; HSF1 activator: -0.3; NR0B1 inh: 4.8*

How did O=C(NC(=S)NCC1CCCO1)c1ccccc1[N+](=O)[O-] (centres undefined) do in these assays?
GAA850 FXN act: 0.8; AHR act: 1.2; HSF1 inh: 0.0; HSF1 activator: 23.4

What do the screens show for `CCc1nnc(NC(=O)CC23CC4CC(CC(Br)(C4)C2)C3)s1`?
GAA850 FXN act: -0.2; AHR act: 3.5; HSF1 inh: 21.5; HSF1 activator: 57.9*; NR0B1 inh: 0.0

What do the screens show for `COCc1ccc(-c2c(-c3ccccc3OC)sc3cc4c(cc23)OCO4)cc1`?
GAA850 FXN act: -0.3; AHR act: 51.1*; NR0B1 inh: 1.1

Results for CCOc1ccccc1NC(=O)CCC(=O)Nc1ccccc1OCC ?
GAA850 FXN act: 1.1; AHR act: 13.8; HSF1 inh: 3.5; HSF1 activator: 17.3; NR0B1 inh: -0.2

Results for Nc1nnc(SCC(=O)c2ccc3ccccc3c2)s1 ?
AHR act: 48.1*; HSF1 inh: 13.1; HSF1 activator: 39.0; NR0B1 inh: 1.5

Results for CNC(=O)COc1ccc(C=O)cc1OC ?
GAA850 FXN act: -1.4; AHR act: 1.6; HSF1 inh: 2.8; HSF1 activator: 9.9; NR0B1 inh: -0.5

Results for Cc1nc2ccc(F)cc2cc1C(=O)Nc1cccc(Cl)c1C ?
GAA850 FXN act: 2.2; AHR act: 107.2*; HSF1 inh: -3.1; HSF1 activator: -9.6; NR0B1 inh: 1.3

Results for CCc1ccc2oc(-c3ccc(OC)cc3)cc(=Nc3c(C)n(C)n(-c4ccccc4)c3=O)c2c1 ?
GAA850 FXN act: -0.1; AHR act: 56.6*; HSF1 inh: 0.5; HSF1 activator: -1.4; NR0B1 inh: 0.4

Results for O=C1CN(c2nc(-c3ccccc3)c3ccccc3n2)c2ccccc2N1 ?
GAA850 FXN act: 0.3; AHR act: 61.1*; HSF1 inh: -8.4; HSF1 activator: 8.5; NR0B1 inh: -0.5

How did COC(=O)CN1C(=O)N(c2ccccc2)C(N(O)C(=O)Nc2ccccc2)C1(C)C (centres undefined) do in these assays?
GAA850 FXN act: 0.1; AHR act: 4.0; HSF1 inh: -2.0; HSF1 activator: 4.4; NR0B1 inh: 4.6*

Results for COc1ccc(C(C)=O)cc1COC(=O)Cc1n[nH]c(=O)c2ccccc12 ?
GAA850 FXN act: 2.2; AHR act: 8.4; HSF1 inh: 0.9; HSF1 activator: 2.5; NR0B1 inh: 5.3*

How did CCN(CC(=O)Nc1ccc(NC(C)=O)cc1)Cc1c(O)ccc2cc(Br)ccc12 do in these assays?
GAA850 FXN act: 1.2; AHR act: 3.2; HSF1 inh: 100.9; HSF1 activator: 127.1*; NR0B1 inh: -0.1

How did Cc1ccc2nc(NC(=O)CSCC(=O)OCC(=O)c3ccccc3)sc2c1 do in these assays?
GAA850 FXN act: -12.5; AHR act: -4.2; HSF1 inh: -66.6*; HSF1 activator: -74.3; NR0B1 inh: -3.4

Results for CCOc1ccc(S(=O)(=O)N(C)c2ccc(OCC(=O)NCCc3ccc(OC)cc3)cc2)cc1 ?
GAA850 FXN act: 0.2; AHR act: 14.4; HSF1 inh: -53.2*; HSF1 activator: -62.9; NR0B1 inh: 0.2

Results for CN(C)C(=O)CCc1ccc2c3c([nH]c2c1)[C@]1(CCc2ccccc2)[C@@H](C(=O)N2CCCCC2)C[C@H](CC(=O)NC(C)(C)C)C(=O)N1CC3 ?
GAA850 FXN act: -5.3; NR0B1 inh: -1.7

How did Cc1cc(N)ccc1N1CCCC1 do in these assays?
GAA850 FXN act: -3.0; AHR act: 7.1; HSF1 inh: -6.7; HSF1 activator: -3.3; NR0B1 inh: -0.1

How did Cc1onc(-c2ccccc2Cl)c1C(=O)Nc1ccc(OCC(=O)N2CCOCC2)cc1 do in these assays?
GAA850 FXN act: 0.4; AHR act: -2.8; HSF1 inh: -84.9*; HSF1 activator: -87.4; NR0B1 inh: 0.7

What do the screens show for `CCCc1cc(=O)oc2cc(C)cc(OCC(=O)NCc3ccncc3)c12`?
GAA850 FXN act: -0.2; AHR act: 39.3; HSF1 inh: 3.0; HSF1 activator: 18.0; NR0B1 inh: 0.5

Screens deposited in PubChem BioAssay by several laboratories.
